The panel holds about 83,000 compounds, 20% with a hit somewhere; the sample as a whole holds those more often.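 A percent growth of 40 corresponds to 60% growth inhibition; 0 means no net growth; -100 means all cells died. Active threshold: below 10.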 Active and inactive are the calls of the source.

Here are results for 14 compounds from PubChem BioAssay (NCI).

This experiment has as its system HCC-2998 colon. In words: NCI-60 one-dose screen, 48 h (100 = growth as untreated, 0 = no growth, -100 = all killed). As to conditions: 10 µM unless noted.
`Cc1[nH]c(-c2cc(N)ccc2Cl)c2c1C(=O)CCCC2`: the growth was 33.5% (inactive).
The value for `COc1ccc(/C=C\c2cc(OC)c(OC)c(OC)c2)cc1OC(=O)c1cccc(Cn2cc(CCOC(=O)[C@H](N)Cc3cn(C)c4ccccc34)nn2)c1` was 20.7% (inactive); that for `CC1CCNC(C)C1` (centres undefined) was 103% (inactive); that for `Clc1ccc2c(NCCNc3nc(N4CCOCC4)nc4ccccc34)ccnc2c1` was 32.3% (inactive).
In the case of `CNC(=O)c1cc(Oc2ccc(NC(=O)Nc3ccc(Cl)c(SC)c3)c(F)c2)ccn1` it was 51.3% (inactive).
The value for `O=Nc1c(O)c(Cl)cc2ccccc12` was 115% (inactive); that for `COc1ccc(-c2nc3ccc(-c4nc5ccc(N6CCN(c7ccncc7)CC6)cc5[nH]4)cc3[nH]2)cc1OC` was 34.9% (inactive).
As for `COc1cc(/C=C/c2cc(O)c3cc(C(C)=O)c(=O)oc3c2)cc2c1O[C@]1(C)CC[C@@H](O)C(C)(C)[C@H]1C2`, the growth was 67% (inactive).
The value for `COc1ccc(/C=C/c2nc3ccccc3nc2/C=C/c2ccc(OC)cc2)cc1` was 104% (inactive); that for `CN(C)CCCNc1c2ccccc2nc2ccccc12` was 107% (inactive).
The value for `O=C(Nc1ccc(Cl)cc1)c1cc2cc(F)ccc2cc1O` was 27.8% (inactive); that for `Cc1ccc(C2=NN3C(C2)c2cc(Br)ccc2OC32CCN(Cc3ccccc3)CC2)o1` (centres undefined) was 97.9% (inactive).
The value for `O=C(CCN1C(=O)/C(=C/c2ccc(Cl)cc2)SC1=S)NCCCN1CCOCC1` was 105% (inactive); that for `C#CCOc1ccc2ncnc(N3CCN(C(=O)CCl)CC3)c2c1` was 112% [8.25 µM] (inactive).
